Measurements reported in PubChem BioAssay (Tox21).
Inconclusive results are not listed. Unmarked numbers belong to inactive results. The source made the active and inactive calls. Calls come from the whole dose curve; as a rule, active = well fitted cell-killing curve with a large enough effect in the repeat runs; inconclusive = weak or mixed curves, or effect the other way; inactive = flat fitted curve, though single readings scatter.

Test: cAMP Responsive Elements (CRE) small molecule antagonists, cell-based qHTS assay: qHTS cell viability counter screen (AID 2060913); note: nearly all actives have a fitted effect of over 40% in size
Details: CRE-bla HEK293T viability, CellTiter-Glo luminescence, 5 h; series mostly up to 92.4 µM; viability change, negative = cytotoxic: at the top concentration
Outline: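 CRE-bla HEK293T cells (2,000/well, 18 h) given compound plus NKH477 0.25 uM final for 3 h at 37C; viability counter-screen by CellTiter-Glo luminescence in same wells after 30 min.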
% is set by controls: 0 for no effect and ±100 for the full control effect; potency is the fitted concentration of half-maximal effect.

| SMILES | viability change, negative = cytotoxic | Potency |
| --- | --- | --- |
| CC(=O)OCC(C)C | 3.77% | – |
| CC/C=C\CCOC(=O)c1ccccc1O | 0.413% | – |
| OCCCCl | -12.7% | – |
| CC(C)(c1ccc(Oc2ccc3c(c2)C(=O)OC3=O)cc1)c1ccc(Oc2ccc3c(c2)C(=O)OC3=O)cc1 | 1.53% | – |
| CC1(O)CSC(C)(O)CS1 (stereo not drawn) | -0.984% | – |
| CCCN(CCC)S(=O)(=O)c1ccc(C(=O)O)cc1 | – | inactive |
| O=C(O)c1cc2ccccc2nc1C(=O)O | -0.462% | – |
| O=C1OC(CN2CCOCC2)CN1/N=C/c1ccc([N+](=O)[O-])o1 (stereo not drawn) | 0.959% [at 42.5 µM] | – |
| Cc1nc2ccccc2n1Cc1ccc(Cl)cc1 | -14.5% [at 42.5 µM] | – |
| c1cc(CN2CCCCC2)cc(OCCCNc2nc3ccccc3s2)c1 | -7.03% [at 42.5 µM] | – |
| CC(=O)c1cc2ccccc2s1 | 3.15% [at 42.5 µM] | – |
| CCc1cc(SCc2sc(-c3ccc(C(F)(F)F)cc3)nc2CN2CCN(c3ccc(OC)cc3)CC2)ccc1OCC(=O)O | – | 54.5 µM (active) |
| CC(C)(C)OC(=O)c1cccc(N)c1 | 14.3% | – |
| O=c1cccc[nH]1 | -0.124% | – |
| NS(=O)(=O)c1cc(C(=O)O)c(NCc2ccco2)cc1Cl | – | inactive |
| CCCC(=O)O | – | inactive |
| Cc1ccc(N=Nc2c(O)c(C(=O)O)cc3ccccc23)c(S(=O)(=O)O)c1 | 16.5% [at 42.5 µM] | – |
| CCCCCCCCCCCC(=O)OCC(O)CO (stereo not drawn) | -3.63% | – |
| CCCCSCCCC | 0.157% | – |

Test: cAMP Responsive Elements (CRE) small molecule agonists, cell-based qHTS assay: qHTS cell viability counter screen (AID 2060914); note: nearly all actives have a fitted effect of over 50% in size
Details: CRE-bla HEK293T viability, CellTiter-Glo luminescence, 5 h; series mostly up to 92.4 µM; activity change, negative = cytotoxicity: at the top concentration
Outline: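 In the same wells as the reporter read, viability of CRE-bla HEK 293T cells was quantified by CellTiter-Glo luminescence after a 3 h compound exposure.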

| SMILES | activity change, negative = cytotoxicity | Potency |
| --- | --- | --- |
| COc1cccc(OC)c1C(=O)O | 9.51% | – |
| C[C@H]1O[C@@H](n2cc(F)c(=O)[nH]c2=O)[C@H](O)[C@@H]1O | -0.401% [at 42.5 µM] | – |
| O=C(NC(Cc1cc(=O)[nH]c2ccccc12)C(=O)O)c1ccc(Cl)cc1 (stereo not drawn) | 0.8% [at 42.5 µM] | – |
| CCN(CC)CCNC(=O)c1cc(Cl)c(N)cc1OC | 7.43% [at 42.5 µM] | – |
| COc1cc(CCC(C)=O)ccc1O | -10.5% | – |
| COC(=O)c1ccc(C)cc1C1=NC(C)(C(C)C)C(=O)N1 (stereo not drawn) | -0.149% | – |
| O=C(O)/C=C/c1ccc(Cn2ccnc2)cc1 | -0.242% [at 42.5 µM] | – |
| C=C1C2CCC(C2)C1(C)C (stereo not drawn) | -17.8% | – |
| COc1cc(C(C)C)ccc1C | -11.5% [at 18.9 µM] | – |
| CCN(CCCc1ccccc1)CCCc1ccccc1 | 5.86% [at 42.5 µM] | – |
| Nc1c(N=Nc2ccc(-c3ccc(N=Nc4cc(S(=O)(=O)O)c5ccccc5c4N)cc3)cc2)cc(S(=O)(=O)O)c2ccccc12 | -7.54% | – |
| O[C@@H]1CO[C@H]2[C@@H]1OC[C@@H]2O | -0.622% [at 42.5 µM] | – |
| COC(=O)c1ccc([N+](=O)[O-])cc1 | -2.7% | – |
| C[n+]1c2cc(N)ccc2cc2ccc(N)cc21 (tested in a mixture with another compound) | 8.1% [at 42.5 µM] | – |
| O=C(CCc1ccc(O)cc1)c1c(O)cc(O)cc1O | -22.6% | – |
| Nc1c(NC/C=C\COc2cc(CN3CCCCC3)ccn2)c(=O)c1=O | 0.246% [at 18.9 µM] | – |
| Nc1ccc2cc(S(=O)(=O)O)cc(O)c2c1 | 0.698% | – |
| c1cc(N(CC2CO2)CC2CO2)ccc1Cc1ccc(N(CC2CO2)CC2CO2)cc1 (stereo not drawn) | 0.645% | – |
| NC(=O)c1cnccn1 | – | inactive |
| Cc1c(-c2ccc(O)cc2)n(Cc2ccc(OCCN3CCCCCC3)cc2)c2ccc(O)cc12 | -10.5% [at 42.5 µM] | – |

| SMILES | activity change, negative = cytotoxicity | Potency |
| --- | --- | --- |
| CC(=O)OCC(C)C | 16.1% | – |
| CC/C=C\CCOC(=O)c1ccccc1O | -2.59% | – |
| OCCCCl | 9.03% | – |
| CC(C)(c1ccc(Oc2ccc3c(c2)C(=O)OC3=O)cc1)c1ccc(Oc2ccc3c(c2)C(=O)OC3=O)cc1 | 5.19% | – |
| CC1(O)CSC(C)(O)CS1 (stereo not drawn) | 0.913% | – |
| CCCN(CCC)S(=O)(=O)c1ccc(C(=O)O)cc1 | – | inactive |
| O=C(O)c1cc2ccccc2nc1C(=O)O | -1.19% | – |
| O=C1OC(CN2CCOCC2)CN1/N=C/c1ccc([N+](=O)[O-])o1 (stereo not drawn) | 0.733% [at 42.5 µM] | – |
| Cc1nc2ccccc2n1Cc1ccc(Cl)cc1 | -14.9% [at 42.5 µM] | – |
| c1cc(CN2CCCCC2)cc(OCCCNc2nc3ccccc3s2)c1 | -0.961% [at 42.5 µM] | – |
| CC(=O)c1cc2ccccc2s1 | 6.91% [at 42.5 µM] | – |
| CCc1cc(SCc2sc(-c3ccc(C(F)(F)F)cc3)nc2CN2CCN(c3ccc(OC)cc3)CC2)ccc1OCC(=O)O | – | 61.1 µM (active) |
| CC(C)(C)OC(=O)c1cccc(N)c1 | 1.92% | – |
| O=c1cccc[nH]1 | 4.52% | – |
| NS(=O)(=O)c1cc(C(=O)O)c(NCc2ccco2)cc1Cl | – | inactive |
| CCCC(=O)O | – | inactive |
| Cc1ccc(N=Nc2c(O)c(C(=O)O)cc3ccccc23)c(S(=O)(=O)O)c1 | 12.2% [at 42.5 µM] | – |
| CCCCCCCCCCCC(=O)OCC(O)CO (stereo not drawn) | 3.41% | – |
| CCCCSCCCC | 5.97% | – |
